Inconclusive results are not listed. A call without a number means that no potency is given here. The source made the active and inactive calls. The call rests on the fitted dose curve.

The target of the first test is Acetylcholinesterase (Homo sapiens) (UniProt P22303). Kind of test: Acetylcholinesterase (AChE) small molecule antagonists: fluorescence cell-based qHTS assay (AID 1347398). Further: nearly all actives have a fitted effect of over 50% in size. Conditions: SH-SY5Y cells; Potency: AChE activity; outcome: AChE activity; series mostly up to 115 µM. An outline of the steps: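 Cellular AChE inhibition: SH-SY5Y cells treated with test chemical for 30 min at 37 C, then acetylthiocholine hydrolysis followed over 40 min at room temperature via thiocholine-reactive Thiolite Green fluorescence (490/520 nm).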
Chain of Acetylcholinesterase (Homo sapiens) (P22303 whole entry, looked up): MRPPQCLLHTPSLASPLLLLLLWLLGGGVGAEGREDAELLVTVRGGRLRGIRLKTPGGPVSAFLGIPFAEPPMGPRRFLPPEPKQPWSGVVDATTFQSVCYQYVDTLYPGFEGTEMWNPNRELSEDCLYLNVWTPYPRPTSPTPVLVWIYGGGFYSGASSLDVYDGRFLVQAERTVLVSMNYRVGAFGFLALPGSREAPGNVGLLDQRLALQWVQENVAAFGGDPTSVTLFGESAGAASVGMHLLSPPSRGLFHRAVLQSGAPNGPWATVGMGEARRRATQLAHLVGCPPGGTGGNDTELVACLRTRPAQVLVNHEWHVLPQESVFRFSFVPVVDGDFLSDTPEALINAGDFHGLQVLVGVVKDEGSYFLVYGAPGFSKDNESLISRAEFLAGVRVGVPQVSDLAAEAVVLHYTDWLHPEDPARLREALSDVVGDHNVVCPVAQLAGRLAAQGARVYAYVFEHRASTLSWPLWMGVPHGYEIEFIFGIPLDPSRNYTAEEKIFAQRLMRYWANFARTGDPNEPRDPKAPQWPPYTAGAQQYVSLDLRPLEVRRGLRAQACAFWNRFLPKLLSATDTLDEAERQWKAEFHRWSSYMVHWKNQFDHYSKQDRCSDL
On the technique in general: In qHTS, concentration-response curves come from the screen itself.
Consider `CC1=C(C)C(=O)C(C(CCCCCC(=O)O)c2ccccc2)=C(C)C1=O` (stereo not given), for which the Potency entry is “inactive”.
Same read-out and setting: for `CCCCC(CC)COC(=O)CCCCCCCC(=O)OCC(CC)CCCC` (stereo not given) the value was “inactive”.
As for `COC(=O)c1ccc(C(=O)OC)c(C(=O)OC)c1`, the Potency entry was “inactive”.
On the same count and under the same terms, to `O=C(O)CCCCC(=O)O` belongs “inactive”; to `CCN(CCC#N)c1ccccc1`, “inactive”; to `CCCC(=O)CC`, “inactive”.
On the same count and under the same terms, to `CCCCCCCCCC(=O)O` belongs “inactive”; to `c1ccc2ncccc2c1`, “inactive”.
In the case of `CN(C)[C@@H]1C(=O)C(C(N)=O)=C(O)[C@@]2(O)C(=O)C3=C(O)c4c(O)cccc4C[C@H]3C[C@@H]12`, the Potency entry is “inactive”.
Still for that read-out and setting: for `O=C(CC(C(=O)OC1CCCCC1)S(=O)(=O)O)OC1CCCCC1` (stereo not given) the value was “inactive”; for `OCc1c2ccccc2cc2ccccc12`, “inactive”; for `COc1ccccc1O`, “inactive”.
On the same count and under the same terms, to `COc1ccc(CCN(C)CCCN2CCc3cc(OC)c(OC)cc3CC2=O)cc1OC` belongs “inactive”; to `COc1cc([C@H]2Oc3cc([C@H]4Oc5cc(O)cc(O)c5C(=O)[C@@H]4O)ccc3O[C@@H]2CO)ccc1O`, “inactive”.
Same read-out and setting: to `CCN(Cc1cccc(S(=O)(=O)O)c1)c1ccccc1` belongs “inactive”; to `Oc1ccc2cc(SSc3ccc4cc(O)ccc4c3)ccc2c1`, “inactive”; to `O=C=NCC1CCCC(CN=C=O)C1` (stereo not given), “inactive”.
`CCC(C(=O)O)c1ccc(N2Cc3ccccc3C2=O)cc1` (stereo not given): the Potency result is “inactive”.
The same measure, in the same setting: for `CCCCOC(=O)CCC(C)=O` the value was “inactive”; for `Cc1ccc(S(=O)(=O)NC(=O)NN2CC3CCCC3C2)cc1` (stereo not given), “inactive”.

The target is the same in the next test. Description: Acetylcholinesterase (AChE) small molecule antagonists: enzyme-based qHTS assay with human liver microsomes (AID 1347399). Further: nearly all actives have a fitted effect of over 60% in size. Conditions: Potency: qHTS inhibition; outcome: qHTS inhibition; series mostly up to 115 µM. An outline of the steps:
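Recombinant human AChE (50 mU/mL in the enzyme mix) and human liver microsomes (0.25 mg/mL final) were preincubated with compound and NADPH (0.25 mg/mL final) for 30 min at 37 C. Acetylthiocholine/DTNB was then added; thiocholine was read colorimetrically after 10 min at room temperature.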
As to `CN(N=O)C(=O)N[C@@H]1[C@@H](O)[C@H](O)[C@@H](CO)O[C@@H]1O`, the Potency entry is “inactive”.
Consider `O=C1CCCCC1C1CCCCC1` (stereo not given), for which the Potency entry was “inactive”.
Turning to `CCOC(=O)COc1ccc2c(C)c(CCN(CC)CC)c(=O)oc2c1Cl`, the Potency entry was “inactive”.
Still for that read-out and setting: for `C=C(C)C(N)=O` the value was “inactive”; for `NC(=O)C1(N2CCCCC2)CCN(CCCC(=O)c2ccc(F)cc2)CC1`, “inactive”.
On the same count and under the same terms, to `CCCC(=O)OCOC(=O)C1=C(C)NC(C)=C(C(=O)OC)C1c1cccc(Cl)c1Cl` (stereo not given) belongs “inactive”; to `O=C(Nc1ccccc1SSc1ccccc1NC(=O)c1ccccc1)c1ccccc1`, “inactive”.
Take `CCc1nc(N)nc(N)c1-c1ccc(Cl)cc1`: the Potency result was “inactive”.
Same read-out and setting: to `CCN(Cc1ccccc1)c1ccccc1` belongs “inactive”; to `CCOC(=O)C1=C[C@]2(CC)CCCN3CCc4c(n1c1ccccc41)[C@@H]32`, “inactive”; to `COC(=O)[C@H]1[C@H]2C[C@@H]3c4[nH]c5cc(OC)ccc5c4CCN3C[C@H]2C[C@@H](OC(=O)/C=C/c2ccc(O)c(OC)c2)[C@@H]1OC`, “inactive”.
In the case of `CC(C)OC(=O)CCC(=O)OC(C)C`, the Potency entry is “inactive”.
In the case of `CCC(=O)CC(C)CC` (stereo not given), the activity change, negative = inhibition was 0% [at 0.435 µM] (inactive).
For `CN(C)C(=O)Nc1ccc(Cl)c(Cl)c1`, the Potency result is “inactive”.
The same measure, in the same setting: for `COc1ccc(NC(=O)CC(C)=O)cc1` the value was “inactive”; for `CC(C)(C)C(=O)CC(=O)C(C)(C)C`, “inactive”.
As to `N[C@@H](Cc1cc(I)c(Oc2cc(I)c(O)c(I)c2)c(I)c1)C(=O)O`, the Potency entry is “inactive”.
The same measure, in the same setting: for `OC/C(Br)=C(\Br)CO` the value was “inactive”.
Same read-out and setting: to `CCCCN(CCCC)C(=S)SSC(=S)N(CCCC)CCCC` belongs “inactive”; to `FC(F)(F)c1ccccc1-n1ccnc1`, “inactive”.
For `CC1=C(C)C(=O)C(C(CCCCCC(=O)O)c2ccccc2)=C(C)C1=O` (stereo not given), the Potency entry is “inactive”.
The same measure, in the same setting: for `CCCCC(CC)COC(=O)CCCCCCCC(=O)OCC(CC)CCCC` (stereo not given) the value was “inactive”; for `COC(=O)c1ccc(C(=O)OC)c(C(=O)OC)c1`, “inactive”.
Same read-out and setting: to `O=C(O)CCCCC(=O)O` belongs “inactive”; to `CCN(CCC#N)c1ccccc1`, “inactive”.
With `CCCC(=O)CC`, the Potency result is “inactive”.
`CCCCCCCCCC(=O)O`: the Potency entry was “inactive”.
Same read-out and setting: for `c1ccc2ncccc2c1` the value was “inactive”.
On the same count and under the same terms, to `CN(C)[C@@H]1C(=O)C(C(N)=O)=C(O)[C@@]2(O)C(=O)C3=C(O)c4c(O)cccc4C[C@H]3C[C@@H]12` belongs “inactive”; to `O=C(CC(C(=O)OC1CCCCC1)S(=O)(=O)O)OC1CCCCC1` (stereo not given), “inactive”; to `OCc1c2ccccc2cc2ccccc12`, “inactive”.
Same read-out and setting: for `COc1ccccc1O` the value was “inactive”.
`COc1ccc(CCN(C)CCCN2CCc3cc(OC)c(OC)cc3CC2=O)cc1OC`: the Potency entry was “inactive”.
`COc1cc([C@H]2Oc3cc([C@H]4Oc5cc(O)cc(O)c5C(=O)[C@@H]4O)ccc3O[C@@H]2CO)ccc1O`: the Potency result is “inactive”.
Still for that read-out and setting: for `CCN(Cc1cccc(S(=O)(=O)O)c1)c1ccccc1` the value was “inactive”.
The same measure, in the same setting: for `Oc1ccc2cc(SSc3ccc4cc(O)ccc4c3)ccc2c1` the value was “inactive”; for `O=C=NCC1CCCC(CN=C=O)C1` (stereo not given), “inactive”.
On the same count and under the same terms, to `CCC(C(=O)O)c1ccc(N2Cc3ccccc3C2=O)cc1` (stereo not given) belongs “inactive”.
In the case of `CCCCOC(=O)CCC(C)=O`, the Potency result was “inactive”.
On the same count and under the same terms, to `Cc1ccc(S(=O)(=O)NC(=O)NN2CC3CCCC3C2)cc1` (stereo not given) belongs “inactive”.

The values are drawn from PubChem BioAssay (Tox21).
